# Experimental data as given in PubChem BioAssay (Tox21).
# Where “and” joins values, the source holds several entries; their conditions need not be identical. Identical values can stand only once. Inconclusive results are not listed. Where a call stands in place of a potency, no number is given. Calls of active or inactive are those of the source. Calls come from the whole dose curve; as a rule, active = well fitted cell-killing curve with a large enough effect in the repeat runs (not every such curve was filed as active); inconclusive = weak or mixed curves, or effect the other way; inactive = no such curve, though single readings can be large or run the other way.
# Experiment: qHTS assay to identify small molecule antagonists of the estrogen related receptor signaling pathway with the pleiotropic PPARgamma coactivator (PGC) from Tox21 10K library - cell viability counter screen (AID 1224840); note: nearly all actives have a fitted effect of over 40% in size
# Conditions: PGC/ERR reporter cells viability, CellTiter-Fluor, 17.5 h; series mostly up to 92.4 µM; viability change, negative = cytotoxic: at the top concentration
# Source text: National Center for Advancing Translational Sciences [NCATS]
# NIH Chemical Genomics Center [NCGC]
# U.S. Environmental Protection Agency [EPA]
# National Institutes of Environmental Health Sciences [NIEHS]
# National Toxicology Program [NTP]
# U.S. Food and Drug Administration [FDA]
# Estrogen related receptors (ERRs), the first orphan nuclear receptors discovered, play an important role in the control of cellular energy metabolism. ERRs are required for high-energy production in response to the environmental challenges. The pleiotropic PPARgamma coactivator (PGC) is a major partner of ERR and a key regulator in energy homeostasis. Together they have been implicated in the etiology of metabolic disorders such as Type 2 diabetes and metabolic syndrome. ERR-alpha was also identified as an adverse marker for breast cancer progression; ERR-alpha-positive tumors have a poor prognosis. To screen and to identify environmental compounds that perturb the ERR and PGC/ERR signaling pathways could provide valuable information for potential therapeutic or preventive measures in the treatment of metabolic disease. To differentiate true PGC/ERR antagonists or agonist from cytotoxic substances, the assay is multiplexed with cell viability assay.
# Tox21 Assay Protocol Summary:
# The PGC/ERR cells were dispensed at 2,000 cells/5 ul/well in 1536-well white plates using a Multidrop dispenser. After the assay plates were incubated at a 37 C/5% CO2 incubator for 6 hours, 23 nL of compounds dissolved in DMSO, positive and negative controls or DMSO only was transferred to the assay plate by a pin tool. The plates were incubated at 37 C for 17.5 hours. 1 ul/well of CellTiter-Fluor reagent was added into the assay plates using a Flying Reagent Dispenser. After 30-minute incubation at 37 C/5% CO2, the fluorescence intensity in the plates was measured using a ViewLux plate reader.
# Potency is the fitted concentration of half-maximal effect.
SMILES,Potency,"viability change, negative = cytotoxic"
Clc1ccccc1-c1nnc(-c2ccccc2Cl)nn1,inactive,
O=[N+]([O-])c1ccc(Cl)c([N+](=O)[O-])c1,49.3 µM (active) and 27.3 µM (active),
CCC[CH2][Sn]([Cl])([Cl])[CH2]CCC,492 nM (active) and 486 nM (active),
CC(C)(C#N)N=NC(C)(C)C#N,inactive,
[Cl-].[Cl-].[Cl-].[Fe+3],inactive,
O=P(OCCCl)(OCCCl)OCCCl,inactive,
COc1ccc(O)c(C(C)(C)C)c1,inactive,
Cl,inactive,
Cc1cc(Cl)ccc1N=CN(C)C,inactive,
COc1ccc(C=O)cc1OC,inactive,
CCCCC(C#N)(Cn1cncn1)c1ccc(Cl)cc1 (stereo not given),inactive,
CC[n+]1c(-c2ccccc2)c2cc(N)ccc2c2ccc(N)cc21,24.2 µM (active),
CCOP(=O)(OCC)OCC,inactive,
CC(C)(O)C#N,inactive,
COP(=O)(NC(C)=O)SC (stereo not given),inactive,
ClC(Cl)=C(Cl)C(Cl)=C(Cl)Cl,inactive,
CCC(=O)Nc1ccc(Cl)c(Cl)c1,inactive,
CC1(C)Cc2cccc(O)c2O1,inactive,
Oc1ccc(Cl)cc1Cc1ccccc1,inactive,
CCOP(=S)(OCC)SCn1c(=O)oc2cc(Cl)ccc21,inactive,

SMILES,Potency,"viability change, negative = cytotoxic"
N#CCCCCC#N,inactive,
[CH3][Sn]([Cl])([Cl])[Cl],inactive,
Clc1ccc(C(Cl)(Cl)Cl)cc1,inactive,
CNC(=O)Oc1cccc2c1OC(C)(C)C2,inactive,
Brc1ccc(Br)cc1,inactive,
N#Cc1cccnc1,inactive,
CS(=O)(=O)NC(=O)c1cc(Oc2ccc(C(F)(F)F)cc2Cl)ccc1[N+](=O)[O-],inactive,
ClCc1ccccn1,inactive,
N#Cc1c(Cl)c(Cl)c(Cl)c(C#N)c1Cl,4.24 µM (active) and 6.11 µM (active),
CCOP(=S)(OCC)SCSC(C)(C)C,inactive,
O=C1Nc2ccc(Cl)cc2C(c2ccccc2)=NC1O (stereo not given),inactive,
C[N+](C)(C)C,inactive,
CCCCOCC1CO1 (stereo not given),inactive,
NN=C(N)N,inactive,
C[C@]12CC[C@H]3[C@@H](CCC4=CC(=O)CC[C@@H]43)[C@@H]1CC[C@@H]2O,,-5.78% [at 42.5 µM] (inactive)
O=NN1CCOCC1,inactive,
COC(=O)Nc1nc2ccccc2[nH]1,inactive,
COP(=S)(OC)Oc1ccc(Sc2ccc(OP(=S)(OC)OC)cc2)cc1,inactive,
O=C(O)CF,inactive,
CNC(=O)CSP(=S)(OC)OC,inactive,
